Calls of active or inactive are those of the source. How the source made its calls: active means hit-call score of the fitted dose curve at least 0.9, where 1 is the maximum; inactive means score below 0.9.
What was measured:
[1] = APR_HepG2_NuclearSize_72hr: Apredica 72-hour HepG2 Assay for Nuclear Size (AID 2282925); settings: high-content imaging, actives raise or lower the signal
Outline: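 HepG2 cells were exposed to compounds at ten concentrations from 0.39 to 200 uM (duplicate, 0.5% DMSO final) for 72 hr. After fixation in 3.7% formaldehyde, nuclei were stained with Hoechst 33342 (2 ug/mL) and imaged at 20x.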

[2] = ATG_CRE_CIS: Attagene CIS-FACTORIAL HepG2 Assay for human cAMP Responsive Element (CRE) binding protein 3 (AID 2282926); settings: HepG2 CRE cis-reporter, Attagene multiplexed mRNA; actives raise or lower the signal
Outline: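 Multiplexed transcription-unit reporters transfected into HepG2; 24 h dosing; RT-PCR/capillary electrophoresis fluorescence read-out; bidirectional fit vs DMSO.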

[3] = ATG_CMV_CIS: Attagene CIS-FACTORIAL HepG2 Assay for human CMV (Internal Marker) (AID 2282928); settings: HepG2 CMV promoter reporter, transcription factor profiling; actives raise or lower the signal;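 further: endpoint acts as a background internal control marker rather than a target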
Outline: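 After transient transfection of HepG2 with reporter transcription units driven by cis-regulatory promoters, cells receive test chemical for 24 h. Labeled reporter amplicons, digested with HpaI, are sized and quantified by capillary electrophoresis against DMSO.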

[4] = ATG_DR4_LXR_CIS: Attagene CIS-FACTORIAL HepG2 Assay for human Liver X Receptor (LXR), DR4 submotif (AID 2282929); settings: HepG2 Attagene DR4 cis-reporter, mRNA transcription; actives raise or lower the signal
Outline: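 Readout: reporter transcript fluorescence after RT-PCR and capillary electrophoresis, fitted bidirectionally against DMSO controls. Human HepG2 liver cells carried transiently transfected multiplexed reporter constructs; endogenous transcription factor activity measured 24 h post-dosing.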

[5] = biological target: Aryl hydrocarbon receptor (Homo sapiens) (UniProt P35869); test: ATG_Ahr_CIS: Attagene CIS-FACTORIAL HepG2 Assay for human Aryl Hydrocarbon Receptor (Ahr) (AID 2282930); settings: HepG2 AhR cis-factorial reporter transcription; actives raise or lower the signal
Aryl hydrocarbon receptor (Homo sapiens), sequence (P35869 whole entry, looked up): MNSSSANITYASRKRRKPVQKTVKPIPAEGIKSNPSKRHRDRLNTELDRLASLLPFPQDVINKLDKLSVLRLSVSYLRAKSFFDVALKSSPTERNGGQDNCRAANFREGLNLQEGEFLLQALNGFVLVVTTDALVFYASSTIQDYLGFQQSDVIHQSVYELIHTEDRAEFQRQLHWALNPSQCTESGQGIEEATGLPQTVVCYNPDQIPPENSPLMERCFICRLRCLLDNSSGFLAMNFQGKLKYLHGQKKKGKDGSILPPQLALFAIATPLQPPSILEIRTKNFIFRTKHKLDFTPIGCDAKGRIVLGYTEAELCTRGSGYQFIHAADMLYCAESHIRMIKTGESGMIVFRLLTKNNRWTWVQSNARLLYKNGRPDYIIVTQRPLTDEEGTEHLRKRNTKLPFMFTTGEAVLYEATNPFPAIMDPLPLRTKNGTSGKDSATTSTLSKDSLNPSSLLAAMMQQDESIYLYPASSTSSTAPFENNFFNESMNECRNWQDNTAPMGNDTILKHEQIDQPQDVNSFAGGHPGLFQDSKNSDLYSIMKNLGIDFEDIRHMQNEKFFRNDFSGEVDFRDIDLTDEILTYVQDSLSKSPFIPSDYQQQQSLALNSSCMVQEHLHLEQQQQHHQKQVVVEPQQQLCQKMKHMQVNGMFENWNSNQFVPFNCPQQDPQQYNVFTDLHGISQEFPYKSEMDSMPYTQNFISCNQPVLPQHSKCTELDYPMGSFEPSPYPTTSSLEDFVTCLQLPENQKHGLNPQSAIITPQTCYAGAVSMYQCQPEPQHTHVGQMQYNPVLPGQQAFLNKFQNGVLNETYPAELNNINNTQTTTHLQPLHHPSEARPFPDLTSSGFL
Outline: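 HepG2 cells transiently transfected with cis-element-driven multiplexed reporter transcription units; endogenous transcription factor activity measured as reporter mRNA 24 h after dosing. RT-PCR, 6-FAM labelling, HpaI digestion, capillary electrophoresis; bidirectional fitting versus DMSO baseline.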

[6] = ATG_AP_1_CIS: Attagene CIS-FACTORIAL HepG2 Assay for human Activator Protein 1 (AP-1) (AID 2282931); settings: HepG2 Attagene cis-factorial AP-1 reporter mRNA; actives raise or lower the signal
Outline: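 Reporter transcripts were measured 24 h after dosing by RT-PCR and capillary electrophoresis of fluorescent fragments. Cells: HepG2 carrying transfected cis-regulated reporter constructs reading endogenous factor activity. Gain or loss fitted against DMSO.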

[7] = ATG_AP_2_CIS: Attagene CIS-FACTORIAL HepG2 Assay for human Activator Protein 2 (AP-2) (AID 2282932); settings: HepG2 AP-2 cis-reporter, Attagene transcription factor profiling; actives raise or lower the signal
Outline: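 HepG2 cells were transiently transfected with multiple cis-promoter reporter transcription units and dosed for 24 h. Reporter mRNA was measured by RT-PCR with capillary electrophoresis fluorescence; bidirectional fits relative to DMSO baseline.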

[8] = ATG_BRE_CIS: Attagene CIS-FACTORIAL HepG2 Assay for human Bone Morphogenetic Protein (BMP) Response Element (BRE) (AID 2282933); settings: HepG2 BMP response element reporter, Attagene transcription factor profiling; actives raise or lower the signal
Outline: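 Transient MRTU transfection of human HepG2 liver cells; 24 h compound treatment; total RNA isolated, reverse-transcribed, PCR-amplified, 6-FAM labelled, HpaI-cut, capillary electrophoresis. DMSO = negative control/baseline, bidirectional fit.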

[9] = biological target: Retinoic acid receptor alpha (Homo sapiens) (UniProt P10276); test: ATG_DR5_RAR_CIS: Attagene CIS-FACTORIAL HepG2 Assay for human Retinoic Acid Receptor Alpha (RARE), DR5 submotif (AID 2282934); settings: HepG2 Attagene cis-factorial RARE DR5 reporter, mRNA; actives raise or lower the signal;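 on AC50: reporter responds to endogenous RAR alpha beta and gamma in HepG2 not RARA alone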
Retinoic acid receptor alpha (Homo sapiens), sequence (P10276 whole entry, looked up): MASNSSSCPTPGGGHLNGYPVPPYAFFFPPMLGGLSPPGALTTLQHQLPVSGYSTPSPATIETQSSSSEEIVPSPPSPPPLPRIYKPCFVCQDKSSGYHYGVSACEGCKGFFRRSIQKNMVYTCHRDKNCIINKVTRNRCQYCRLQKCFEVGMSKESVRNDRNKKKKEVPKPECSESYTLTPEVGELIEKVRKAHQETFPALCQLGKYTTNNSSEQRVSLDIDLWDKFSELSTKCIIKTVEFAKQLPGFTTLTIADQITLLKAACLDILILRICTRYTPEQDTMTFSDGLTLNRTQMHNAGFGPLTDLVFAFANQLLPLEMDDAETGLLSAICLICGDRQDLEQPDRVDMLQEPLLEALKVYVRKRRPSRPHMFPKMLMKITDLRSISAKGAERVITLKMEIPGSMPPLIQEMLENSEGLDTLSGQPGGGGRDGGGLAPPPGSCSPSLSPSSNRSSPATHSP
Outline: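 HepG2 cells transiently transfected with multiplexed reporter units under cis (DR5 RARE) promoters, so endogenous transcription factor activity is measured. After 24 h compound exposure, reporter mRNA is quantified by RT-PCR with fluorescent labelling and capillary electrophoresis; bidirectional fitting versus DMSO.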

[10] = biological target: Transcription factor E2F1 (Homo sapiens) (UniProt Q01094); test: ATG_E2F_CIS: Attagene CIS-FACTORIAL HepG2 Assay for human E2F Transcription Factor 1 (AID 2282935); settings: HepG2 Attagene cis-reporter, E2F reporter RNA transcripts; actives raise or lower the signal
Transcription factor E2F1 (Homo sapiens), sequence (Q01094 whole entry, looked up): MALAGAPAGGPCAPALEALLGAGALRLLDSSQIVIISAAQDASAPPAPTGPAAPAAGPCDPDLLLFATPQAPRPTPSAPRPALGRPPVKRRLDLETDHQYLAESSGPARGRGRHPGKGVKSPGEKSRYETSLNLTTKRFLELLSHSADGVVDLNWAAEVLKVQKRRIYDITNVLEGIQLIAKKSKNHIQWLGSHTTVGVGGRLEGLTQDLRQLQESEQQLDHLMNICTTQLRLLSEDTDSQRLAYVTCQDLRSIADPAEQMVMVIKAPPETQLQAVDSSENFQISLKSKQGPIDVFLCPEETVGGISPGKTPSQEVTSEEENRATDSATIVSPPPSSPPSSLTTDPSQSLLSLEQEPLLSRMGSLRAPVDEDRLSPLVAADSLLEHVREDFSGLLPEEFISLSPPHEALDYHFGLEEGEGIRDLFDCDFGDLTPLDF
Outline: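 HepG2 cells transiently transfected with multiplexed cis-element reporter units, dosed for 24 h. Reporter mRNA measured by RT-PCR, 6-FAM primer-extension labeling, HpaI digestion and capillary electrophoresis; bidirectional fit versus DMSO baseline.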

[11] = ATG_E_Box_CIS: Attagene CIS-FACTORIAL HepG2 Assay for human Enhancer Box (E-box) (AID 2282936); settings: HepG2 E-box cis-reporter transcription, actives raise or lower the signal
Outline: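 HepG2 cells transiently transfected with multiplexed cis-element reporter units sensing endogenous transcription factor activity; 24 h compound exposure. Reporter mRNA measured by RT-PCR, 6-FAM primer extension, HpaI digestion and capillary electrophoresis; bidirectional fit versus DMSO.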

[12] = ATG_M_61_CIS: Attagene CIS-FACTORIAL HepG2 Assay for M61 Transcription Factor (Internal Marker) (AID 2282937); settings: HepG2 Attagene CIS-FACTORIAL M61 internal marker reporter; actives raise or lower the signal
Outline: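 Readout: fluorescent reporter mRNA fragments resolved by capillary electrophoresis after RT-PCR. Transiently transfected human HepG2 cells carried MRTU constructs reporting endogenous TF activity; 24 h chemical exposure; gain or loss of signal fitted relative to DMSO.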

[13] = ATG_EGR_CIS: Attagene CIS-FACTORIAL HepG2 Assay for human Early Growth Response 1 (EGR1) (AID 2282938); settings: HepG2 Attagene CIS-FACTORIAL EGR reporter mRNA; actives raise or lower the signal
Outline: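 Read-out: fluorescent reporter-mRNA fragments resolved by capillary electrophoresis after RT-PCR, 24 h post-dose in transiently transfected HepG2. Endogenous transcription-factor activity reported via cis-element-regulated reporter units; gain or loss fitted relative to DMSO.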

[14] = ATG_M_19_CIS: Attagene CIS-FACTORIAL HepG2 Assay for M19 Transcription Factor (Internal Marker) (AID 2282939); settings: HepG2 Attagene CIS-FACTORIAL M19 internal marker reporter; actives raise or lower the signal
Outline: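 Transfect HepG2 with MRTU reporter library → dose chemical, 24 h → isolate total RNA, reverse-transcribe with oligo(dT) → PCR, 6-FAM label, HpaI cut (2 h, 37 C) → capillary electrophoresis. Bidirectional fit vs DMSO.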

[15] = ATG_ERE_CIS: Attagene CIS-FACTORIAL HepG2 Assay for Estrogen Response Element (ERE) (AID 2282940); settings: HepG2 ERE cis-reporter, Attagene RNA transcript; actives raise or lower the signal
Outline: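 Transient MRTU transfection of human HepG2; cis-element promoters; 24 h dosing; total RNA → RT (oligo dT) → PCR → 6-FAM primer extension → HpaI digest → CE fluorescence. Bidirectional fit, DMSO baseline.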

[16] = ATG_Ets_CIS: Attagene CIS-FACTORIAL HepG2 Assay for human Erythroblast Transformation Specific (ETS) (AID 2282941); settings: HepG2 ETS cis-reporter transcription, actives raise or lower the signal
Outline: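 Human HepG2 hepatoma cells were transiently transfected with promoter-driven reporter constructs and treated for 24 hours. Reporter transcripts were quantified by RT-PCR with fluorescent primer extension; bidirectional curve fitting used DMSO as reference.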

[17] = biological target: Hepatocyte nuclear factor 3-beta (Homo sapiens) (UniProt Q9Y261); test: ATG_FoxA2_CIS: Attagene CIS-FACTORIAL HepG2 Assay for human Forkhead box A2 (FOXA2) (AID 2282942); settings: HepG2 cis-reporter transcription factor activity, 24 h; actives raise or lower the signal
Hepatocyte nuclear factor 3-beta (Homo sapiens), sequence (Q9Y261 whole entry, looked up): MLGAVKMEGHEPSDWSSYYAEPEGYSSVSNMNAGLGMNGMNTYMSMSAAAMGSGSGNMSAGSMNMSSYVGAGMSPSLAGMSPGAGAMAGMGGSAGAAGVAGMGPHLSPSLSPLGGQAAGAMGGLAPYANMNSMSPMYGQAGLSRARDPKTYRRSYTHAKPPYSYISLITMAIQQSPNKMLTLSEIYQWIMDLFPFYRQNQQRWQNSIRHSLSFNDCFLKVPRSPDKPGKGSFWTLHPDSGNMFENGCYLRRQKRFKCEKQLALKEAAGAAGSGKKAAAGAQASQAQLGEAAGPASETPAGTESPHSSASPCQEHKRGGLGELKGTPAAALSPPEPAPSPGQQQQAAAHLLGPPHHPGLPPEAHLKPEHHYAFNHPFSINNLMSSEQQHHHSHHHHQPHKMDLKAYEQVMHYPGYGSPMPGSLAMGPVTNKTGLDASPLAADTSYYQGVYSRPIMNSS
Outline: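 Readout: fluorescent reporter transcripts resolved by capillary electrophoresis after RT-PCR. Transiently transfected HepG2, 24 h compound exposure, endogenous TF activity at cis promoter elements. Gain or loss of signal fitted relative to DMSO.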

[18] = ATG_FoxO_CIS: Attagene CIS-FACTORIAL HepG2 Assay for human Forkhead box O (FoxO) (AID 2282943); settings: HepG2 Attagene cis-reporter, FoxO element, mRNA; actives raise or lower the signal
Outline: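 HepG2 cells transiently transfected with cis-promoter-driven multiple reporter transcription units; 24 h after chemical dosing, reporter mRNA quantified by RT-PCR, fluorescent primer extension, HpaI digestion and capillary electrophoresis. Bidirectional fitting versus DMSO baseline.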

[19] = ATG_GATA_CIS: Attagene CIS-FACTORIAL HepG2 Assay for human GATA Binding Protein (AID 2282944); settings: HepG2 GATA cis-element reporter, Attagene multiplex mRNA; actives raise or lower the signal
Outline: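 Transient MRTU transfection, HepG2, 24 h compound exposure. Total RNA → oligo(dT) RT → PCR → 6-FAM primer extension → HpaI cut → CE. Bidirectional fit vs DMSO.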

[20] = biological target: CCAAT/enhancer-binding protein beta (Homo sapiens) (UniProt P17676); test: ATG_C_EBP_CIS: Attagene CIS-FACTORIAL HepG2 Assay for human CCAAT/Enhancer Binding Protein (C/EBP) beta (AID 2282927); settings: HepG2 Attagene cis-factorial transcription factor reporter; actives raise or lower the signal
CCAAT/enhancer-binding protein beta (Homo sapiens), sequence (P17676 whole entry, looked up): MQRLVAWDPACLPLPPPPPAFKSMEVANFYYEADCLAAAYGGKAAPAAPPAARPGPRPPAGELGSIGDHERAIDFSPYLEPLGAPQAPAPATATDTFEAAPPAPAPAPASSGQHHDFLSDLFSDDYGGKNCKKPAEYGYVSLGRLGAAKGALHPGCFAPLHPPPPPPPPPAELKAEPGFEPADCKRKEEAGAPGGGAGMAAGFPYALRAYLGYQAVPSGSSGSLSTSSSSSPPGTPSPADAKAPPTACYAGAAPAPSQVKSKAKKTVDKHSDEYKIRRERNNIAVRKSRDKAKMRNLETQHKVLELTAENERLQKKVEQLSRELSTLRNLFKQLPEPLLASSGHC
Outline: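 RT-PCR/capillary electrophoresis fluorescence of reporter mRNA, 24 h post-dose, in HepG2 cells carrying transfected cis-promoter reporter units. Bidirectional curve fitting against DMSO baseline captures gain or loss of signal.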

Measured: AC50

COc1cc(C=O)ccc1O
active: [5] 80.8 µM | [9] 31.1 µM
not listed: [20]
inactive: all other assays above

Cc1nc(-c2ccc3c(c2)CCN(CCC2CCC(NC(=O)/C=C/c4ccc(F)cc4)CC2)CC3)no1 (stereo unspecified)
not listed: [9] | [20]
inactive: all other assays above

CCCc1cc(=O)[nH]c(=S)[nH]1
active: [5] 63.9 µM | [15] 4.56 µM
not listed: [2]
inactive: all other assays above

NS(=O)(=O)c1cc2c(cc1Cl)NCNS2(=O)=O
not listed: [2] | [9] | [17] | [20]
inactive: all other assays above

CN1CCN(Cc2cc(-c3ccc4[nH]c(=O)oc4c3)co2)[C@@H](c2ccc(F)cc2)C1
active: [4] 56.5 µM | [6] 53.9 µM | [13] 33 µM
not listed: [2] | [9] | [17]
inactive: all other assays above

Cc1c(C(=O)O)c(O)cc2c1C(=O)c1c(O)c([C@@H]3O[C@H](CO)[C@@H](O)[C@H](O)[C@H]3O)c(O)c(O)c1C2=O
not listed: [2] | [17]
inactive: all other assays above

CC1(C)CC(N=C=O)CC(C)(CN=C=O)C1 (stereo unspecified)
not listed: [2] | [17]
inactive: all other assays above

CC1(C)NC(=O)NC1=O
active: [15] 26.3 µM
not listed: [2] | [17] | [20]
inactive: all other assays above

C[C@]12C=CC(=O)C=C1CC[C@@H]1[C@@H]2C(=O)C[C@@]2(C)[C@H]1CC[C@]2(O)C(=O)CO
active: [15] 6.76 µM
not listed: [2] | [17]
inactive: all other assays above

CC(=O)OC/C=C(\C)CCC=C(C)C
not listed: [2] | [17] | [20]
inactive: all other assays above

CCCCCCCCCCCC(=O)OC
not listed: [2] | [9]
inactive: all other assays above

C=CCc1ccc(O)c(OC)c1
active: [3] 80.2 µM
not listed: [2] | [17]
inactive: all other assays above

CC1=C(/C=C/C(C)=C/C=C/C(C)=C/CO)C(C)(C)CCC1
inactive: [1] | [20] | [8] | [10] | [11] | [12] | [16]
active: [3] 193 µM | [4] 65.6 µM | [5] 104 µM | [6] 168 µM | [7] 164 µM | [9] 0.104 µM | [13] 80.7 µM | [14] 172 µM | [15] 4.13 µM | [18] 167 µM | [19] 166 µM

— PubChem BioAssay (EPA / NIEHS)
